Only some compounds are listed: those with a hit (about 7.3% of all), similar ones and a draw of the others.
RORg inh = qHTS for inhibitors of ROR gamma transcriptional activity; Nuclear receptor ROR-gamma (Mus musculus), P51450; 310,000 tested, 5.4% active; Drosophila S2 Gal4-RORgamma UAS-luciferase reporter, 20 h; Potency, µM (highest dose often 53.6 µM), most hits filed as inhibitors; note: nearly all actives have a fitted effect of over 60% in size
Target sequence (P51450 whole entry, looked up, the tested form may be a part): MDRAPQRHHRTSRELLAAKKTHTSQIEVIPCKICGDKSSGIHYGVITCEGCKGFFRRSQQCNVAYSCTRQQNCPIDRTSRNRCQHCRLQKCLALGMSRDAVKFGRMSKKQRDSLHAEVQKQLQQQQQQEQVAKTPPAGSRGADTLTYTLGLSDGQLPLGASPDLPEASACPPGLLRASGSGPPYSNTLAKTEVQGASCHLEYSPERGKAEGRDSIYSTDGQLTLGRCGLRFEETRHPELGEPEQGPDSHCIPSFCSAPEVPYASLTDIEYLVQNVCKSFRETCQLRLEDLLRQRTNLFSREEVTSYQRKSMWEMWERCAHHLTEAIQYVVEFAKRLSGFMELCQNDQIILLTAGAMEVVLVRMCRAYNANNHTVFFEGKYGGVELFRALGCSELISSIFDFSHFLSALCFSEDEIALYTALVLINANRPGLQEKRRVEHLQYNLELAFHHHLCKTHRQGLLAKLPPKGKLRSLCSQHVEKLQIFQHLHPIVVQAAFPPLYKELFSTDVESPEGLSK
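Stably transfected Drosophila Schneider cells are the test system, with ROR gamma fused to Gal4 and luciferase under UAS control; luminescence is read after 20 hr of 700 uM copper sulfate induction at ambient temperature.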
VP16 counter = VP16 counterscreen qHTS for inhibitors of ROR gamma transcriptional activity | Drosophila S2 Gal4-VP16 UAS-luciferase, luminescence, 20 h | Potency, µM (titrated, usually from 53.6 µM), hits mostly inhibitors | 310,000 tested, 3.5% active | AID 2546, 2010;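 note: Gal4-VP16 expression switched on by copper sulfate through the metallothionein promoter; nearly all actives have a fitted effect of over 50% in size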
Tau fibril ThT = qHTS for Inhibitors of Tau Fibril Formation, Thioflavin T Binding; recombinant tau K18 P301L, heparin-induced fibrillization, ThT fluorescence; AID 1460, 2008; Microtubule-associated protein tau (Homo sapiens), P10636; Potency, µM (highest dose often 57.4 µM), hits mostly inhibitors; 270,000 tested, 2.1% active; note: nearly all actives have a fitted effect of over 55% in size
Target sequence (P10636 561-689 P618L limits assumed): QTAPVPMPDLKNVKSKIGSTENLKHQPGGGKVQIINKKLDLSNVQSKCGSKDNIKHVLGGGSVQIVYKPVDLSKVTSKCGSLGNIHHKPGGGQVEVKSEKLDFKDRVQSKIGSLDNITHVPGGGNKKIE
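Using a mix of unlabeled (15 uM) and Alexa 594-labeled (0.24 uM) tau K18 P301L, heparin-triggered fibrillization over 6 hr at 37 C was scored by ThT fluorescence.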
Tau fibril FP = qHTS for Inhibitors of Tau Fibril Formation, Fluorescence Polarization. K18 P301L tau heparin fibrillization, Alexa594 FP, 6 h. Potency, µM (top dose mostly 57.7 µM), most hits filed as inhibitors. 280,000 tested, 0.39% active. AID 1468, 2008; note: nearly all actives have a fitted effect of over 55% in size
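Steps: dispense K18 P301L tau (15 uM plus 0.24 uM Alexa 594 tracer, final) in pH 7 sodium acetate; add compound; add heparin (20 uM final); incubate 6 hr, 37 C; add ThT (30 uM final); after 1 hr ambient, read FP.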
Tau fluor counter = Counterscreen qHTS for Inhibitors of Tau Fibril Formation, Fluorescence Polarization; tau K18 P301L Alexa594 fluorescence, heparin fibrillization; Potency, µM (highest dose often 57.7 µM); 280,000 tested, 0.93% active; note: nearly all actives have a fitted effect of over 55% in size
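Human tau K18 P301L (15 uM unlabeled, 0.24 uM Alexa 594-labeled) in 100 mM sodium acetate pH 7 with 20 uM heparin, 6 hr at 37 C. ThT 30 uM added, 1 hr ambient; Alexa 594 FP and total fluorescence read at 555/632 nm.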
Large screens that a line does not name were inactive; [ ] = remark or other dose. Calls come from the whole dose curve; as a rule, active = well fitted curve in the direction sought with a large enough effect; inconclusive = small, poorly fitted or top-dose-only effect, or another doubt; inactive = no such curve, though single readings can be large; an effect the other way counts as inactive or inconclusive.

NNC(=O)c1cc2ccccc2cc1O	RORg inh inconclusive, VP16 counter inconclusive, Tau fibril ThT inconclusive, Tau fluor counter inconclusive
CN(C)c1ccc(/C=N/NC(=O)c2ccc3c(c2)OCO3)cc1	RORg inh inconclusive (no result: Tau fibril ThT, Tau fibril FP, Tau fluor counter)
CC1=NN(C(=O)Cc2ccc([N+](=O)[O-])cc2)C(O)(c2ccccc2)C1 (configuration not stated)	RORg inh 8.91µM, VP16 counter 12.6µM
O=C(/C=C/Nc1ccccc1C(=O)O)c1cccs1	RORg inh inconclusive, VP16 counter inconclusive, Tau fibril ThT inconclusive
O=C(NNC1=C(C(=O)C(F)(F)F)CCC1)c1cccnc1	RORg inh 7.08µM, VP16 counter 11.2µM
Cc1cc(C)cc(NC(=O)N2CCC(CN3CCc4ccccc4C3)CC2)c1	none (no result: RORg inh, VP16 counter)
CC(=O)NC(C)c1nc2ccccc2n1CC(=O)NC(C)CCc1ccccc1 (configuration not stated)	RORg inh 12.6µM
CCCCn1c(C(C)NC(=O)COC)nc2ccccc21 (configuration not stated)	none
Cc1cc(-c2n[nH]c(=S)n2-c2ccccc2C)cs1	RORg inh 2.8µM, VP16 counter 6.3µM
CC(C)(C)C1CCc2c(sc(NC(=O)c3ccccc3F)c2C(=O)NCc2ccco2)C1 (configuration not stated)	Tau fibril FP inconclusive (no result: RORg inh, VP16 counter)
CSc1ncc(C(=O)Nc2ccccc2C(F)(F)F)c(-c2ccccc2)n1	none (no result: RORg inh, VP16 counter)
Cc1ccc(OCCn2c(-c3ccc(Cl)cc3)nc3ccccc3c2=O)c(C)c1	none (no result: RORg inh, VP16 counter)
COc1ccc(C2=CSC3=C(C(=O)c4cccc(S(=O)(=O)N(C)C)c4)CCN23)cc1	Tau fibril ThT 25.1µM, Tau fibril FP inconclusive, Tau fluor counter inconclusive
Cc1sc2ncnc(NCC(C)(C)N3CCOCC3)c2c1C	RORg inh inconclusive, VP16 counter 17.8µM
CCN(C(=S)Nc1ccc(Oc2ccccc2)cc1)c1ccccc1	RORg inh 13µM, VP16 counter 18µM, Tau fluor counter inconclusive
CCCCCc1c(C)[nH]c2nc3ccccc3n2c1=O	none (no result: Tau fibril ThT, Tau fibril FP, Tau fluor counter)
CC(=O)Nc1sc(N/N=C/c2ccc(C)cc2)nc1-c1ccc(C)cc1	RORg inh inconclusive, VP16 counter inconclusive, Tau fibril ThT inconclusive, Tau fluor counter inconclusive
CCOC(=O)c1ccc(NC(=O)Nc2ccc3c(c2)OCCO3)cc1	Tau fibril ThT inconclusive, Tau fibril FP inconclusive, Tau fluor counter 12.6µM[quencher]
CC(=O)c1c(C)n(CCO)c2ccc(O)cc12	none
COc1ccc(C)cc1NC(=O)C(Sc1nnnn1C)c1ccccc1 (configuration not stated)	none
O=C(NC(=S)NNC(=O)c1ccccc1O)c1ccco1	VP16 counter 3.55µM, Tau fibril ThT inconclusive
CN(/N=C/c1ccc(-c2ccc([N+](=O)[O-])cc2)o1)c1ccccc1	none (no result: Tau fibril ThT, Tau fibril FP, Tau fluor counter)
Cc1cc(-c2nc3ccccc3[nH]2)ccc1N	RORg inh inconclusive, VP16 counter inconclusive, Tau fibril ThT inconclusive
O=C(Nc1ccc(NC(=S)NC(=O)c2ccco2)cc1)c1ccccc1	RORg inh inconclusive (no result: Tau fibril ThT, Tau fibril FP, Tau fluor counter)
CCC(=O)Nc1nc2ccccc2n1Cc1ccccc1	RORg inh 0.708µM, VP16 counter 2.24µM
CCN(CC)S(=O)(=O)c1ccc(N/N=C(\C)c2cccnc2)nc1	none (no result: Tau fibril ThT, Tau fibril FP, Tau fluor counter)
CCn1c(C)cs/c1=N\C(=S)Nc1ccccc1C	RORg inh 2.2µM, VP16 counter 5.6µM
Cc1ccc(N/N=C(\C#N)C(=O)c2ccsc2)cc1	RORg inh inconclusive, Tau fibril ThT 14.1µM, Tau fluor counter inconclusive
CC(=O)OCCCN1c2ccccc2Nc2nnc(-c3ccccc3)cc21	RORg inh 11.2µM, VP16 counter inconclusive
C/C(=N\NC(=O)c1ccc(NS(=O)(=O)c2cccs2)cc1)c1ccccn1	none
N#C/C(=C(/O)CN1CCCC1)c1nc(-c2ccccc2)cs1	none
CC(/C=N\Nc1nnc2c(n1)[nH]c1c(C)cccc12)=C\c1ccco1	RORg inh inconclusive, Tau fibril ThT 1.4µM, Tau fluor counter inconclusive
CC(=O)Oc1ccc2c(c1)OC(c1ccccc1)CC21CC(C)(C)NC(=S)N1 (configuration not stated)	RORg inh 10µM, VP16 counter inconclusive
C=CCn1c(-c2ccccc2)n[nH]c1=S	RORg inh inconclusive
O=C(NC(=S)NNC(=O)c1cc2ccccc2cc1O)c1ccco1	RORg inh inconclusive, Tau fibril ThT 12.6µM
C/C(=N\NC(=O)C(c1ccccc1)c1ccccc1)c1ccccn1	RORg inh 0.63µM, VP16 counter 1.6µM
CCOC(=O)c1c2c(c(=S)n(-c3ccccc3)c1N)CCC2	Tau fibril ThT 25.1µM, Tau fibril FP inconclusive, Tau fluor counter inconclusive
Cc1cc(C(=O)N2CCCC(Nc3ccc(F)cc3)C2)c(C)o1 (configuration not stated)	none (no result: Tau fibril ThT, Tau fibril FP, Tau fluor counter)
Cc1cc(N/N=C/c2cccc(Cl)c2)nc(NCc2ccccc2)n1	RORg inh inconclusive, VP16 counter inconclusive, Tau fibril FP inconclusive, Tau fluor counter inconclusive
COc1ccc(C2CC(=O)Oc3c(C(CCN4CCOCC4)c4ccc5c(c4)OCO5)c(OC)cc(OC)c32)cc1 (configuration not stated)	none (no result: Tau fibril ThT, Tau fibril FP, Tau fluor counter)
COc1cccc(N2CCN(C(=O)c3cnc4c(-c5ccccc5)c(C)nn4c3C)CC2)c1	none (no result: RORg inh, VP16 counter)
CCCCC(=O)NC(c1ccc(N(CC)CC)cc1)c1ccc2cccnc2c1O (configuration not stated)	RORg inh 2.24µM, VP16 counter 2.82µM (no result: Tau fibril ThT, Tau fibril FP, Tau fluor counter)
COc1ccc(OC)c(-n2c(-c3cc(-c4ccco4)[nH]n3)n[nH]c2=S)c1	none
COc1ccc(C(=O)CCC(=O)N2CCN(c3ccc(C)cc3)C(C)C2)cc1 (configuration not stated)	none (no result: Tau fibril ThT, Tau fibril FP, Tau fluor counter)
Cc1[nH]nc(-c2ccc(O)cc2O)c1-c1ccc(Cl)cc1	RORg inh 13µM, VP16 counter 22µM, Tau fibril FP inconclusive, Tau fluor counter 22µM[quencher]
CCCCN(C)S(=O)(=O)c1ccc(C(=O)Nc2nnc(-c3ccco3)o2)cc1	RORg inh 0.4µM, VP16 counter 0.71µM
CC(=O)Nc1ccc(NC(=O)c2cccc(-c3cc4ccccc4oc3=O)c2)cc1	RORg inh inconclusive
C=C(C#N)C(=O)OCC	none (no result: Tau fibril ThT, Tau fibril FP, Tau fluor counter)
CCC1CN(C(=O)N2CCC(C(=O)NCCc3ccc(OC)cc3OC)CC2)c2ccccc2O1 (configuration not stated)	none (no result: Tau fibril ThT, Tau fibril FP, Tau fluor counter)
CCOC(=O)c1ccc(NC(=S)Nc2ccccc2)cc1	RORg inh inconclusive
CCN(CC)C(=N)/C(C#N)=N/Nc1ccc(C)cc1	Tau fibril ThT inconclusive

Compound activity from PubChem.
